# Laboratory results published in publication PMC7862700, “An all-to-all approach to the identification of sequence-specific readers for epigenetic DNA modifications on cytosine”.
# Legend:
# Assay in all cases: DAPPL (digital affinity profiling via proximity ligation, sequencing); 10 mM Tris-HCl pH 7.5, 50 mM NaCl, 1 mM DTT, 4% glycerol, room temperature, 30 min; GST-TFs on glutathione beads, 16-mer random dsDNA library, 0.1% formaldehyde crosslink after washing; high values mean tight binding
# Conditions in all cases: protein: recombinant; tags: N-terminal GST; dsDNA, one strand shown
# FLI1 = target: T1, FLI1 (Homo sapiens, UniProt Q01543 1-452)
# T1 sequence: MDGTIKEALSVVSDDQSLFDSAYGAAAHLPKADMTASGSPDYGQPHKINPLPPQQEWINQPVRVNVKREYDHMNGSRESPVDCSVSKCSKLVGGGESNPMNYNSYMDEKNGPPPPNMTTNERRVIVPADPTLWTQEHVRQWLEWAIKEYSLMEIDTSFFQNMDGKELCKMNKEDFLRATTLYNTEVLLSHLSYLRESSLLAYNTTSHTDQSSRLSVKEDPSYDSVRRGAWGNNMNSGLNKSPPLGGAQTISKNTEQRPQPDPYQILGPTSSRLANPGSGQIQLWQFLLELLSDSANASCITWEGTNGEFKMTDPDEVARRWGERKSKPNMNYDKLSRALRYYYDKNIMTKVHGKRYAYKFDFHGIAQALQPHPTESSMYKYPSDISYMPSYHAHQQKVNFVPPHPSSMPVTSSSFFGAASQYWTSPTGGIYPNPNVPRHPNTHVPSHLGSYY
# Procedure, shortened: (§1)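 The binding signal reported is, for every hexamer, its read frequency for a factor over its read frequency for the tag-only sample. Reads came from pools of yeast-expressed, GST-fused human transcription factors on glutathione beads, barcoded with DNA and mixed with that sample, which were incubated with 200 nmole of a random double-stranded 16-mer DNA library in Tris/NaCl/DTT/glycerol buffer at room temperature for 30 min. After washing, the pools were crosslinked with 0.1% formaldehyde, proximity-ligated with BsaI/T4 ligase for 1 h at 37 °C, PCR-amplified and sequenced on an Illumina NextSeq500.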
# ELK1 = target: T2, ELK1 (Homo sapiens, UniProt P19419 1-428)
# T2 sequence: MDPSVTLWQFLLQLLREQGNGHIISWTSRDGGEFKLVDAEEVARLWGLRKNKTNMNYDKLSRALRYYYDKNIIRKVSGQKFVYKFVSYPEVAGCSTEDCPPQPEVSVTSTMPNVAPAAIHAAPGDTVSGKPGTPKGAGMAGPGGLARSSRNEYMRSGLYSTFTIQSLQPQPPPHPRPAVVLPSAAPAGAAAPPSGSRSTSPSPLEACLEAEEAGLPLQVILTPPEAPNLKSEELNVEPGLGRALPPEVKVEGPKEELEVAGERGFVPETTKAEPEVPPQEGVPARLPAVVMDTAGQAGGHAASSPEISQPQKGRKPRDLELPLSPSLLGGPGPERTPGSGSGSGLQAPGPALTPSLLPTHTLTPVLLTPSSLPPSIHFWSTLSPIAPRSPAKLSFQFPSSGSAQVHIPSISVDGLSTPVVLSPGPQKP
# Procedure, shortened: as §1
# GABPA = target: T3, GABPA (Homo sapiens, UniProt Q06546 1-454)
# T3 sequence: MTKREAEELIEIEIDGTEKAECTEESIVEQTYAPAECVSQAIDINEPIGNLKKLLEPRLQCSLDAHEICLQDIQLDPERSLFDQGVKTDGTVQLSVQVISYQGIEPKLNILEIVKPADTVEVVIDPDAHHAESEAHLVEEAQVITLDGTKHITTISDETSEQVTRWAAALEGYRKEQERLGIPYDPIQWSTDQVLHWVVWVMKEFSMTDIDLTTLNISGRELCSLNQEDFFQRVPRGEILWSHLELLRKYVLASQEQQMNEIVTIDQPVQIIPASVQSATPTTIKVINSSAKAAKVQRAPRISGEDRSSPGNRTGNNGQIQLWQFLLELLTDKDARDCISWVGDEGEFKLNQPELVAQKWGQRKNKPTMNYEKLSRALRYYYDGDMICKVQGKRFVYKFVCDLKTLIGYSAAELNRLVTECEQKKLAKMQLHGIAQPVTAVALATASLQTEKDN
# Procedure, shortened: as §1
# ERG = target: T4, ERG (Homo sapiens, UniProt P11308 1-479)
# T4 sequence: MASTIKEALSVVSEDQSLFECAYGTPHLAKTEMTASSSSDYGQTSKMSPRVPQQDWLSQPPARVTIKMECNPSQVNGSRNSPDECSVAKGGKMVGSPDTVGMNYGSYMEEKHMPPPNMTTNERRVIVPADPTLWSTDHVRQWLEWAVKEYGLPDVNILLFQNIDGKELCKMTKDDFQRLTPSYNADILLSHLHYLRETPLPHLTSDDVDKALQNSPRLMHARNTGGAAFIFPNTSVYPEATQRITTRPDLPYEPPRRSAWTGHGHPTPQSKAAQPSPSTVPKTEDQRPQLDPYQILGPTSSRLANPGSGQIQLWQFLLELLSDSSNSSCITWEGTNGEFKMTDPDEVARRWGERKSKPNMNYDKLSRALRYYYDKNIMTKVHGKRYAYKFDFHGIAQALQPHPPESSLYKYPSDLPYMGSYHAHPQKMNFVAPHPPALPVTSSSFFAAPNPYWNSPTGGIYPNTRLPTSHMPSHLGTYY
# Procedure, shortened: as §1
# ELF1 = ELF1 (Homo sapiens, UniProt P32519 1-619)
# ELF1, sequence (P32519 whole entry): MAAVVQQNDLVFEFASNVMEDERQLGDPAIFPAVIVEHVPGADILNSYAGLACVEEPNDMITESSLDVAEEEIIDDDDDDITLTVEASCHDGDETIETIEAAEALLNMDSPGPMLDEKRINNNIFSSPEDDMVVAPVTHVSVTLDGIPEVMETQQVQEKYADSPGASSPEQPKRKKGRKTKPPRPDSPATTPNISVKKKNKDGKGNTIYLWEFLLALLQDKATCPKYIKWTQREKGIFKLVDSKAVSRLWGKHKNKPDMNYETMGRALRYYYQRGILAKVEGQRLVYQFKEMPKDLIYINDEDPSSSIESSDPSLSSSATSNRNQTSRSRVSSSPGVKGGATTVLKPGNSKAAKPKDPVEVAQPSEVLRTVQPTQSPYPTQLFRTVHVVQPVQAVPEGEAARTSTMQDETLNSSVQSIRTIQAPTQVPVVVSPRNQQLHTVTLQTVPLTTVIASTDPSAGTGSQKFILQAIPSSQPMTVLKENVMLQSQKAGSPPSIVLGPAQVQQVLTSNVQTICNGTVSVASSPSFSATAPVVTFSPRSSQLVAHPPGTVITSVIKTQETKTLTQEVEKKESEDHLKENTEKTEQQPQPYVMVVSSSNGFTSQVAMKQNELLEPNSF
# Procedure, shortened: as §1
# EHF = target: T5, EHF (Homo sapiens, UniProt Q9NZC4 1-300)
# T5 sequence: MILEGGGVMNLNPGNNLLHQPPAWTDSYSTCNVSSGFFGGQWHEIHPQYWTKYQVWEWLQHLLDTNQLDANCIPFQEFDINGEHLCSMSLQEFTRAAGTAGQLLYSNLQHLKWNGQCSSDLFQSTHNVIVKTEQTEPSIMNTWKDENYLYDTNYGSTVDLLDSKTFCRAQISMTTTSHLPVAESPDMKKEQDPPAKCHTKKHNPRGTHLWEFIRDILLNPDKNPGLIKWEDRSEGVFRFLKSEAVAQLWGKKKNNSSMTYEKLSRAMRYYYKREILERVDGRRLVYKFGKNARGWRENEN
# Procedure, shortened: as §1
# SPI1 = SPI1 (Homo sapiens, UniProt P17947 1-270)
# Procedure, shortened: as §1
# SPIB = SPIB (Homo sapiens, UniProt Q01892 1-262)
# SPIB, sequence (Q01892 whole entry): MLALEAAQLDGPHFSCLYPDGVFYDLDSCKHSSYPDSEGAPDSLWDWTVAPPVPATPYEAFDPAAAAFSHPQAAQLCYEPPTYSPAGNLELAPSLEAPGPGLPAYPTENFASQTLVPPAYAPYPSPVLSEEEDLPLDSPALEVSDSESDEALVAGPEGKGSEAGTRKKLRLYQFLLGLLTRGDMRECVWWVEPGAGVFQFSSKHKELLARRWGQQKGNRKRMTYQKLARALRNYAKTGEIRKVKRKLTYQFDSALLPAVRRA
# Procedure, shortened: as §1
# ELK3 = target: T6, ELK3 (Homo sapiens, UniProt P41970 1-407)
# T6 sequence: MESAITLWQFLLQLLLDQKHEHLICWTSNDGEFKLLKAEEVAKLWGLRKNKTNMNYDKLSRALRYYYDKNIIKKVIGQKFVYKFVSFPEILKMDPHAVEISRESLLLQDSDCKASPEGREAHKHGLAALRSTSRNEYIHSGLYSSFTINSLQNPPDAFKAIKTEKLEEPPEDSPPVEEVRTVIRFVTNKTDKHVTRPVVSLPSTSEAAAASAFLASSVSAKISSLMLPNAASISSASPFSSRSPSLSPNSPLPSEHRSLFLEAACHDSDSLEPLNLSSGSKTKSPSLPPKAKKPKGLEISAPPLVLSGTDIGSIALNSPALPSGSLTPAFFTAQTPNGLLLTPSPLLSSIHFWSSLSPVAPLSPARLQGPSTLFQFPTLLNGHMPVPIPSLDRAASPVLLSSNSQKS
# Procedure, shortened: as §1
sequence,measurement,setting,value
CCGCAT,binding signal,FLI1,"1.61 fold enrichment (6-mer frequency, TF over GST control)"
same,binding signal,ELK1,"1.59 fold enrichment (6-mer frequency, TF over GST control)"
same,binding signal,GABPA,"1.54 fold enrichment (6-mer frequency, TF over GST control)"
same,binding signal,ERG,"1.52 fold enrichment (6-mer frequency, TF over GST control)"
same,binding signal,ELF1,"1.58 fold enrichment (6-mer frequency, TF over GST control)"
same,binding signal,EHF,"1.61 fold enrichment (6-mer frequency, TF over GST control)"
same,binding signal,SPI1,"1.99 fold enrichment (6-mer frequency, TF over GST control)"
same,binding signal,SPIB,"1.55 fold enrichment (6-mer frequency, TF over GST control)"
same,binding signal,ELK3,"1.6 fold enrichment (6-mer frequency, TF over GST control)"
